Rab9 promoter act – Rab9 promoter activation; Huh7 Rab9 promoter-luciferase reporter, luminescence, 24 h; Potency, µM (titrated, usually from 9.22 µM), actives largely listed as activators; actives 2.8% (n = 320,000); AID 485297; also: nearly all actives have a fitted effect of over 60% in size
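Huh7 reporter line, Rab9 promoter upstream of luciferase. Compound exposure 24 h at 37 °C in reduced-serum medium with 10% FBS. Read-out: luminescence.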
KinaseGlo FLuc – Kinase-Glo luciferase inhibition (counter-screen); actives 0.28% (n = 200,000); Kinase-Glo luciferase, ATP luminescence, 8 min; Potency, µM (titrated, usually from 38.3 µM), hits mostly inhibitors; Q27757; also: nearly all actives have a fitted effect of over 60% in size
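Compounds were added to a substrate mix at pH 7.2 (50 mM imidazole, 10 uM ATP, within the enzyme's linear range), followed by Kinase-Glo detection reagent; luminescence was measured after 8 minutes at ambient temperature.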
ELG1 genotox – genotoxicity induction in ELG1-luciferase HEK293T cells. HEK293T ELG1-luciferase reporter, luminescence, 16 h. Potency, µM (doses to about 46 µM), actives largely listed as activators. actives 1.3% (n = 330,000). AID 504466; also: nearly all actives have a fitted effect of over 60% in size
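Step 1: seed 2,000 HEK293T ELG1-luciferase cells per well. Step 2: add compound or DMSO, incubate 16 hr at 37 °C. Step 3: ONE-Glo, 30 min at room temperature, read luminescence.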
FLuc modulator – firefly luciferase modulation, counter-screen for miR-21 project. P08659. purified FLuc, Km substrates, luminescence inhibition. Potency, µM (titrated, usually from 57.5 µM), most hits filed as inhibitors. actives 6.9% (n = 360,000). AID 588342; also: nearly all actives have a fitted effect of over 55% in size
Target sequence (P08659 whole entry, looked up): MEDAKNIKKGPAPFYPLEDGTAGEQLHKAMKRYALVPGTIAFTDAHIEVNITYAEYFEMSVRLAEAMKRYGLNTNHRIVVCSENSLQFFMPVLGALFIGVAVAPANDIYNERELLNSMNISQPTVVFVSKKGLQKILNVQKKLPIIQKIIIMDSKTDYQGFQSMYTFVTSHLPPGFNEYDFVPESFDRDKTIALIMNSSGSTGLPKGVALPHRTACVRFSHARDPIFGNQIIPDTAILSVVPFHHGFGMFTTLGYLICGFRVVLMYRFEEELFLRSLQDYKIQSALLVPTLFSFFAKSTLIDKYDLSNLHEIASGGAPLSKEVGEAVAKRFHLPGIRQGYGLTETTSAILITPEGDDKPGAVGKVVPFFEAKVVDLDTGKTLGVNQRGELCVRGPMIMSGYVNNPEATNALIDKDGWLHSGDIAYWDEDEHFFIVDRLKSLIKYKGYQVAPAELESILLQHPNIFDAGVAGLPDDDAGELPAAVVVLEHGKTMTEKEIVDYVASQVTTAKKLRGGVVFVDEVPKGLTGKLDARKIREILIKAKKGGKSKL
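Purified P. pyralis luciferase, 10 nM final, with Km-level 10 uM D-luciferin and 10 uM ATP in 50 mM Tris acetate pH 7.5, 10 mM Mg acetate, 0.01% Tween-20, 0.05% BSA; 6-point qHTS titration about 60 µM downward; luminescence read.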
NPC1 promoter act – NPC1 promoter activation. Potency, µM (highest dose often 9.22 µM), hits mostly activators. Huh7 NPC1 promoter luciferase reporter, 24 h. actives 2.4% (n = 320,000); also: nearly all actives have a fitted effect of over 60% in size
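Luciferase expression driven by the NPC1 promoter was measured in stably transfected Huh7 cells after a 24 h compound incubation, using a luciferase reagent and a luminescence read.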
SMN2 splice up – enhancers of SMN2 splice variant expression | actives 2.8% (n = 210,000) | HEK293 SMN2-luciferase splicing reporter, luminescence, 30-36 h | Potency, µM (series often up to 46.1 µM), most hits filed as activators; also: nearly all actives have a fitted effect of over 55% in size
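HEK293 cells carry an SMN2 minigene-luciferase reporter in which exon 7 inclusion puts luciferase in frame. Cells were seeded at 2000 cells/well, attached for 10-12 hours, then exposed to compounds for 30-36 hours at 37C before ONE-Glo luminescence.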
Hits are given with their value; [ ] = another dose, or the depositor's remark. An excerpt weighted towards active compounds, which were near 7.5% of everything screened. Calls follow the shape of the dose curve; as a rule, active = well fitted curve in the direction sought with a large enough effect; inconclusive = small, poorly fitted or top-dose-only effect, or another doubt; inactive = no such curve, though single readings can be large; an effect the other way counts as inactive or inconclusive.

Results for CCOC(=O)C1CCN(c2ncnc3c2cnn3-c2ccccc2)CC1 ?
Rab9 promoter act: inactive; KinaseGlo FLuc: inactive; ELG1 genotox: inconclusive; FLuc modulator: inconclusive; NPC1 promoter act: inactive; SMN2 splice up: inactive

What do the screens show for `Cc1ccc(-n2cc(CN3CCC(O)(c4ccccn4)CC3)c(-c3ccc(F)cc3)n2)cc1`?
Rab9 promoter act: inactive; KinaseGlo FLuc: inactive; ELG1 genotox: inactive; FLuc modulator: 16.9µM; NPC1 promoter act: inactive

What do the screens show for `CN(C)c1ccc(-c2nn3c(-c4cccnc4)nnc3s2)cc1`?
Rab9 promoter act: inactive; KinaseGlo FLuc: inactive; ELG1 genotox: inconclusive; FLuc modulator: inactive; NPC1 promoter act: inactive; SMN2 splice up: inactive

What do the screens show for `CCOc1ccc2ccccc2c1/C=N/NC(=O)CNC(=O)Cc1ccccc1`?
Rab9 promoter act: inactive; KinaseGlo FLuc: inactive; ELG1 genotox: inactive; FLuc modulator: inactive; NPC1 promoter act: inactive; SMN2 splice up: inactive

Results for CC(=O)Nc1ccc(NC(=O)c2ccc3c(c2)CCN3S(C)(=O)=O)cc1 ?
Rab9 promoter act: inactive; ELG1 genotox: inactive; FLuc modulator: inactive; NPC1 promoter act: inactive

What do the screens show for `Cc1oc(-c2ccc3c(c2)OCCO3)cc1C(=O)NC(Cc1ccccc1)C(=O)O` (configuration not stated)?
Rab9 promoter act: inactive; ELG1 genotox: inactive; FLuc modulator: 15µM; NPC1 promoter act: inactive

What do the screens show for `C=CCC(=O)N1CCCC(CNC(=O)c2ccc(-c3ccccc3)cc2)C1` (configuration not stated)?
Rab9 promoter act: inactive; KinaseGlo FLuc: inactive; ELG1 genotox: inactive; FLuc modulator: 24µM; NPC1 promoter act: inactive

How did COC(=O)[C@H](CC(C)C)N1Cc2cc(OC)cc(OC)c2-c2ccccc2S1(=O)=O do in these assays?
ELG1 genotox: inactive

Results for COc1ccc(NC(=O)c2c(NCc3cccc(OC)c3)sc3c2CCCC3)cc1 ?
FLuc modulator: inactive

Results for CCN(CC)CCN(Cc1cc2cc(C)c(C)cc2[nH]c1=O)C(=S)NCc1ccco1 ?
Rab9 promoter act: inactive; KinaseGlo FLuc: inactive; ELG1 genotox: inactive; FLuc modulator: 24µM; NPC1 promoter act: inactive

What do the screens show for `Cc1ccc(-c2csc(NC(=O)c3ccccc3F)c2C(=O)O)cc1`?
Rab9 promoter act: inactive[1.84 µM]; ELG1 genotox: inactive; FLuc modulator: 21.3µM; NPC1 promoter act: inconclusive

How did COC(=O)c1sccc1NC(=O)/C=C\c1ccc(Cl)cc1Cl do in these assays?
Rab9 promoter act: 3.98µM; KinaseGlo FLuc: inconclusive; ELG1 genotox: inactive; FLuc modulator: inconclusive; NPC1 promoter act: inconclusive; SMN2 splice up: inactive

What do the screens show for `CN(c1nc(-c2ccc(Br)cc2)cs1)C1CCS(=O)(=O)C1` (configuration not stated)?
Rab9 promoter act: inconclusive; KinaseGlo FLuc: inactive; ELG1 genotox: inactive; FLuc modulator: 23.9µM; NPC1 promoter act: inconclusive; SMN2 splice up: inactive

What do the screens show for `CCOC(=O)c1sc2nc3n(c(=O)c2c1C)CCCCC3`?
Rab9 promoter act: inconclusive; KinaseGlo FLuc: inactive; ELG1 genotox: inconclusive; FLuc modulator: 15µM; NPC1 promoter act: inconclusive; SMN2 splice up: inactive

Results for O=C(/C=C/c1ccccc1Cl)NC1CCS(=O)(=O)C1 (configuration not stated) ?
Rab9 promoter act: inactive; KinaseGlo FLuc: inactive; ELG1 genotox: inactive; FLuc modulator: inactive; NPC1 promoter act: inactive

How did CCN(c1ncnc2c1cnn2-c1cccc(Cl)c1)C1CCCCC1 do in these assays?
FLuc modulator: 3.79µM

Results for Cn1ncc(S(=O)(=O)Cc2ccccc2)c(Br)c1=O ?
Rab9 promoter act: inactive; NPC1 promoter act: inactive

What do the screens show for `O=C(O)c1ccccc1SCc1csc(-c2ccccc2)n1`?
Rab9 promoter act: inconclusive; ELG1 genotox: inconclusive; FLuc modulator: inconclusive; NPC1 promoter act: inactive

Results for COc1ccc(Cl)c2c1[nH]c1nc(SCc3ccccn3)nnc12 ?
Rab9 promoter act: 1.78µM; KinaseGlo FLuc: inactive; ELG1 genotox: 20.6µM; FLuc modulator: 6.01µM; NPC1 promoter act: 2.82µM; SMN2 splice up: 6.31µM

What do the screens show for `Nc1cc(=O)nc(SCC(=O)Nc2ccc(F)cc2)n1CCc1ccccc1`?
FLuc modulator: inactive; SMN2 splice up: inactive

How did Clc1ccc(CSC2=NCCN2)cc1Cl do in these assays?
KinaseGlo FLuc: inactive[7.66 µM]; SMN2 splice up: inactive[9.22 µM]

What do the screens show for `CCCCCCOc1ccc(C2C(=O)N(C3CCCCC3)CC(=O)N2CCC)cc1` (configuration not stated)?
FLuc modulator: inactive

What do the screens show for `O=C(Cn1nc(C(=O)O)c2ccccc2c1=O)Nc1ccc2c(c1)C(=O)c1ccccc1C2=O`?
Rab9 promoter act: inconclusive; ELG1 genotox: inconclusive; FLuc modulator: inactive; NPC1 promoter act: inconclusive

What do the screens show for `O=C(Oc1ccc2c3c(c(=O)oc2c1)CCC3)c1ccco1`?
Rab9 promoter act: inactive; KinaseGlo FLuc: inactive; ELG1 genotox: inactive; FLuc modulator: 13.5µM; NPC1 promoter act: inactive; SMN2 splice up: inactive

What do the screens show for `CCCCCCN(C(=O)CCCCCN1C(=O)NC(c2ccc(C3CCCCC3)cc2)C(C(=O)OCc2ccccc2)=C1C)C(C(=O)NCCCC)c1ccc(OCC(=O)OC)c(C(=O)OC)c1` (configuration not stated)?
Rab9 promoter act: inactive; KinaseGlo FLuc: inactive; ELG1 genotox: inactive; FLuc modulator: inactive; NPC1 promoter act: inactive; SMN2 splice up: inactive

What do the screens show for `O=C(NCc1cc([N+](=O)[O-])ccc1O)c1cccnc1Sc1ccccc1Cl`?
Rab9 promoter act: inactive; ELG1 genotox: inactive; FLuc modulator: 15.1µM; NPC1 promoter act: inactive

How did CC(=O)Nc1ccc(S(=O)(=O)Nc2cc(C)cn(Cc3ccccc3)c2=O)cc1 do in these assays?
Rab9 promoter act: inactive; ELG1 genotox: inactive; FLuc modulator: inactive; NPC1 promoter act: inactive

Results for Nc1cccc(-c2nc3ccccc3s2)c1 ?
Rab9 promoter act: 3.98µM; KinaseGlo FLuc: inactive; ELG1 genotox: 3.66µM; FLuc modulator: 1.2µM; NPC1 promoter act: 3.16µM; SMN2 splice up: inactive

Results for COc1ccc(C(=O)/C=C/Nc2ccc(S(=O)(=O)Nc3onc(C)c3C)cc2)cc1 ?
Rab9 promoter act: inactive; KinaseGlo FLuc: inactive; ELG1 genotox: inactive; FLuc modulator: 7.57µM; NPC1 promoter act: inactive; SMN2 splice up: inactive

What do the screens show for `O=C(COC(=O)CCS(=O)(=O)c1ccccc1)Nc1ccc(N2CCCCC2)cc1`?
Rab9 promoter act: inactive; ELG1 genotox: inactive; FLuc modulator: inconclusive; NPC1 promoter act: inactive

Results for Cc1nc2ccccc2c(=O)n1-c1ccc(NC(=O)C(F)(F)F)cc1 ?
FLuc modulator: inactive

What do the screens show for `CCn1c(SC)nc2c([nH]c3ccccc32)c1=O`?
FLuc modulator: inactive

How did CCN(CC)S(=O)(=O)c1ccc(NC(=O)c2cccs2)cc1 do in these assays?
Rab9 promoter act: inactive; KinaseGlo FLuc: inactive; ELG1 genotox: inactive; FLuc modulator: inactive; NPC1 promoter act: inactive

Assay outcomes as filed in PubChem BioAssay.
